# Measurements taken from PubChem BioAssay (NCI).
# “And” between values parts separate entries of the source, which are not always exact repeats. Equal entries are not always repeated. This is part of a sample that, as a whole, favours compounds with a hit. Of some 83,000 tested, about 20% had one in any assay.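 Compound tested at a single concentration for 48 hours in 96-well plates; a percent growth value below 10 was scored as active.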 The source made the active and inactive calls.
# Test system: HCT-15 colon
# Assay: NCI-60 one-dose screen, 48 h (100 = growth as untreated, 0 = no growth, -100 = all killed)
# Conditions: 10 µM unless noted
row,Compound,growth
1,COc1ccc(C(=O)c2ccc(OC)c(OC)c2OC)cc1,26.6% (inactive) and 27.2% (inactive)
2,O=C1/C(=C/c2ccccc2)CN(C(=O)C(Cl)Cl)C/C1=C\c1ccccc1,-24.2% (active)
3,C=C(C)[C@@H]1CC[C@]2(C(=O)O)CC[C@]3(C)[C@H](CC[C@@H]4[C@@]5(C)CCC(N)C(C)(C)[C@@H]5CC[C@]43C)[C@@H]12 (stereo partly drawn),29.4% (inactive)
4,N#C/C(=C\c1ccc(Br)cc1)n1nnc2c(F)cccc21,1.57% (active)
5,COC1=CC(=O)C(OC)=C(O)C1=O,97.7% (inactive)
6,CC(C)(C)c1cc(NC(=O)Nc2ccc(-c3cn4c(n3)sc3cc(OCCN5CCOCC5)ccc34)cc2)no1,23.8% (inactive) and 51.5% (inactive)
7,COc1cccc(C2C(C#N)=C(N)Oc3cc(OCCCCCC[P+](c4ccccc4)(c4ccccc4)c4ccccc4)ccc32)c1 (stereo not drawn),62% (inactive)
8,COc1ccc(-c2ccccc2)cc1-c1c(Nc2cc(Cl)cc(Cl)c2O)c(=O)c1=O,10.2% (inactive)
9,Cc1ccc(S(=O)(=O)Nc2cc(Sc3ccccc3)c(O)c3ccccc23)cc1,91.9% (inactive)
10,COC(=O)c1[nH]nc(OC)c1C1(C(C#N)c2nc3ccccc3s2)CCCc2ccccc21 (stereo not drawn),102% (inactive)
11,COc1ccc(-c2cc(-c3cccc(Cl)c3)c(C#N)c(=O)[nH]2)c(OC)c1,97.7% (inactive)
12,Cc1nc(-n2[nH]c(=O)ccc2=O)sc1N=Nc1ccccc1,101% (inactive)
13,COc1ccc(-c2csc(NC(=O)CN3CCN(CCO)CC3)n2)cc1NS(=O)(=O)c1cccc2c(N(C)C)cccc12,39.6% (inactive)
